Results published in PubChem BioAssay AID1159580 (chemical genetic matrix, 2015).
Several values for one entry are separate records, joined by “and”; a condition that tells them apart may be missing. Identical values can stand only once. Screen size: about 5,500 compounds; about 2,000 (36%) were called active. Roughly 18% stayed inconclusive and do not appear here. Cut-off read from the data, not from the text of the source: active = normalized growth mostly below about 0.91 (no sharp cut-off); inconclusive = no clear call, values can overlap the other calls; inactive = mostly above about 0.92. The list shows a part of the results.

Assay: chemical genetic growth profiling, strain panel (AID 1159580);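 note: tested at 20 µM; growth read once vehicle control cultures reached saturation at 30 °C; 1 = growth at the plate median or of vehicle wells; lower values mean less growth of the strain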
Settings: growth OD

Measured: normalized growth

O=C(CCc1ccc(O)cc1)c1c(O)cc(O)cc1O
inactive: S. cerevisiae deletion strains, locus YJR075W, strain HOC1, stronger effect = lower value 1.01 | S. cerevisiae deletion strains, locus YKL009W, strain mrt4, stronger effect = lower value 1.03 | S. cerevisiae deletion strains, locus YKL068W, stronger effect = lower value 1 | S. cerevisiae deletion strains, locus YKL085W, strain MDH1 (second series), stronger effect = lower value 1.02 | S. cerevisiae deletion strains, locus YKL085W, strain MDH1, stronger effect = lower value 1.02 | S. cerevisiae deletion strains, locus YKL160W, strain elf1, stronger effect = lower value 0.978 | S. cerevisiae deletion strains, locus YKL190W, strain CNB1, stronger effect = lower value 1.01 | S. cerevisiae deletion strains, locus YKR001C, strain vps1, stronger effect = lower value 1.02 | S. cerevisiae deletion strains, locus YKR026C, strain gcn3, stronger effect = lower value 1.01 | S. cerevisiae deletion strains, locus YKR091W, strain srl3, stronger effect = lower value 1.01 | S. cerevisiae deletion strains, locus YLL001W, strain dnm1, stronger effect = lower value 0.985 | S. cerevisiae deletion strains, locus YLL026W, stronger effect = lower value 1.01 | S. cerevisiae deletion strains, locus YLL041C, strain sdh2, stronger effect = lower value 1.02 | S. cerevisiae deletion strains, locus YLR027C, strain aat2, stronger effect = lower value 1.01 | S. cerevisiae deletion strains, locus YLR039C, strain RIC1, stronger effect = lower value 1.04 | S. cerevisiae deletion strains, locus YLR058C, strain SHM2, stronger effect = lower value 1.01 | S. cerevisiae deletion strains, locus YLR102C, strain apc9, stronger effect = lower value 1 | S. cerevisiae deletion strains, locus YLR113W, strain HOG1, stronger effect = lower value 0.966 | S. cerevisiae deletion strains, locus YLR221C, strain rsa3, stronger effect = lower value 1 | S. cerevisiae deletion strains, locus YLR258W, strain gsy2, stronger effect = lower value 1.03 | S. cerevisiae deletion strains, locus YLR262C, strain YPT6 (second series), stronger effect = lower value 1.02 | S. cerevisiae deletion strains, locus YLR262C, strain YPT6, stronger effect = lower value 1.02 | S. cerevisiae deletion strains, locus YLR268W, strain sec22, stronger effect = lower value 0.997 | S. cerevisiae deletion strains, locus YLR320W, strain mms22, stronger effect = lower value 1.02 | S. cerevisiae deletion strains, locus YLR330W, strain CHS5, stronger effect = lower value 1.01 | S. cerevisiae deletion strains, locus YLR342W, strain FKS1 (second series), stronger effect = lower value 1.02 | S. cerevisiae deletion strains, locus YLR342W, strain FKS1, stronger effect = lower value 1.01 | S. cerevisiae deletion strains, locus YLR357W, strain rsc2, stronger effect = lower value 0.955 | S. cerevisiae deletion strains, locus YLR370C, strain arc18, stronger effect = lower value 1.01 | S. cerevisiae deletion strains, locus YLR371W, strain rom2, stronger effect = lower value 1 | S. cerevisiae deletion strains, locus YLR384C, strain iki3, stronger effect = lower value 1.02 | S. cerevisiae deletion strains, locus YLR418C, strain cdc73, stronger effect = lower value 0.991 | S. cerevisiae deletion strains, locus YML016C, strain PPZ1, stronger effect = lower value 1.01 | S. cerevisiae deletion strains, locus YML032C, strain rad52, stronger effect = lower value 1.07 | S. cerevisiae deletion strains, locus YML120C, strain ndi1, stronger effect = lower value 1.01 | S. cerevisiae deletion strains, locus YML124C, strain tub3, stronger effect = lower value 1.01 | S. cerevisiae deletion strains, locus YMR058W, strain fet3, stronger effect = lower value 0.968 | S. cerevisiae deletion strains, locus YMR078C, strain ctf18, stronger effect = lower value 1.02 | S. cerevisiae deletion strains, locus YMR125W, strain sto1, stronger effect = lower value 1 | S. cerevisiae deletion strains, locus YMR129W, stronger effect = lower value 1.02 | S. cerevisiae deletion strains, locus YMR205C, strain PFK2, stronger effect = lower value 1.01 | S. cerevisiae deletion strains, locus YMR223W, strain ubp8, stronger effect = lower value 1.04 | S. cerevisiae deletion strains, locus YMR231W, strain pep5, stronger effect = lower value 0.988 | S. cerevisiae deletion strains, locus YMR263W, strain SAP30, stronger effect = lower value 0.991 | S. cerevisiae deletion strains, locus YMR307W, strain GAS1, stronger effect = lower value 0.986 and 1.01 | S. cerevisiae deletion strains, locus YNL067W, strain RPL9B, stronger effect = lower value 0.994 | S. cerevisiae deletion strains, locus YNL071W, strain lat1, stronger effect = lower value 1.03 | S. cerevisiae deletion strains, locus YNL128W, strain TEP1, stronger effect = lower value 0.995 | S. cerevisiae deletion strains, locus YNL153C, strain GIM3, stronger effect = lower value 0.991 and 0.975 | S. cerevisiae deletion strains, locus YNL175C, strain NOP13, stronger effect = lower value 1 | S. cerevisiae deletion strains, locus YNL183C, strain NPR1, stronger effect = lower value 0.947 | S. cerevisiae deletion strains, locus YNL197C, strain WHI3, stronger effect = lower value 1 | S. cerevisiae deletion strains, locus YNL209W, strain ssb2, stronger effect = lower value 1 | S. cerevisiae deletion strains, locus YNL224C, strain SQS1, stronger effect = lower value 0.997 | S. cerevisiae deletion strains, locus YNL233W, strain BNI4, stronger effect = lower value 0.985 | S. cerevisiae deletion strains, locus YNL248C, strain rpa49, stronger effect = lower value 1.03 | S. cerevisiae deletion strains, locus YNL250W, strain rad50, stronger effect = lower value 1.03 | S. cerevisiae deletion strains, locus YNL271C, strain bni1, stronger effect = lower value 1.01 | S. cerevisiae deletion strains, locus YNL298W, strain CLA4, stronger effect = lower value 1.03 | S. cerevisiae deletion strains, locus YNL307C, strain MCK1, stronger effect = lower value 1.03 | S. cerevisiae deletion strains, locus YNL322C, strain KRE1 (second series), stronger effect = lower value 0.978 | S. cerevisiae deletion strains, locus YNL322C, strain KRE1, stronger effect = lower value 1 and 0.999 | S. cerevisiae deletion strains, locus YNR049C, strain mso1, stronger effect = lower value 1.01 | S. cerevisiae deletion strains, locus YNR052C, strain pop2, stronger effect = lower value 1.02 | S. cerevisiae deletion strains, locus YOL006C, strain TOP1, stronger effect = lower value 1.02 | S. cerevisiae deletion strains, locus YOL012C, strain htz1 0.845 | S. cerevisiae deletion strains, locus YOL147C, strain pex11, stronger effect = lower value 1.01 | S. cerevisiae deletion strains, locus YOR001W, strain rrp6, stronger effect = lower value 1.03 | S. cerevisiae deletion strains, locus YOR061W, strain CKA2, stronger effect = lower value 0.998 | S. cerevisiae deletion strains, locus YOR069W, strain VPS5, stronger effect = lower value 0.995 | S. cerevisiae deletion strains, locus YOR070C, strain gyp1, stronger effect = lower value 1.02 | S. cerevisiae deletion strains, locus YOR080W, strain dia2, stronger effect = lower value 1.01 | S. cerevisiae deletion strains, locus YOR083W, strain WHI5 (second series), stronger effect = lower value 1.01 | S. cerevisiae deletion strains, locus YOR083W, strain WHI5, stronger effect = lower value 0.982 | S. cerevisiae deletion strains, locus YOR106W, strain vam3, stronger effect = lower value 1.02 | S. cerevisiae deletion strains, locus YOR136W, strain idh2, stronger effect = lower value 1.02 | S. cerevisiae deletion strains, locus YOR144C, strain elg1, stronger effect = lower value 1 | S. cerevisiae deletion strains, locus YOR184W, strain ser1, stronger effect = lower value 1.07 | S. cerevisiae deletion strains, locus YOR231W, strain MKK1, stronger effect = lower value 0.983 | S. cerevisiae deletion strains, locus YOR265W, strain rbl2, stronger effect = lower value 1 | S. cerevisiae deletion strains, locus YOR270C, strain vph1, stronger effect = lower value 1.06 | S. cerevisiae deletion strains, locus YOR290C, strain snf2, stronger effect = lower value 0.982 | S. cerevisiae deletion strains, locus YOR316C, strain cot1, stronger effect = lower value 0.996 | S. cerevisiae deletion strains, locus YPL051W, strain arl3, stronger effect = lower value 0.983 | S. cerevisiae deletion strains, locus YPL055C, strain LGE1, stronger effect = lower value 0.992 and 1.01 | S. cerevisiae deletion strains, locus YPL078C, strain atp4, stronger effect = lower value 1 | S. cerevisiae deletion strains, locus YPL106C, strain sse1, stronger effect = lower value 0.976 | S. cerevisiae deletion strains, locus YPL240C, strain hsp82, stronger effect = lower value 1.01 | S. cerevisiae deletion strains, locus YPL241C, strain CIN2, stronger effect = lower value 1 | S. cerevisiae deletion strains, locus YPL256C, strain CLN2, stronger effect = lower value 0.961 | S. cerevisiae deletion strains, locus YPR119W, strain clb2, stronger effect = lower value 1.01 | S. cerevisiae deletion strains, locus YPR141C, strain kar3, stronger effect = lower value 1.02 | S. cerevisiae deletion strains, locus YPR163C, strain tif3, stronger effect = lower value 1.02 | S. cerevisiae deletion strains, locus YPR167C, strain met16, stronger effect = lower value 1.01 | S. cerevisiae deletion strains, strain wtn01, stronger effect = lower value 0.978 | S. cerevisiae strains, strain wild type, stronger effect = lower value 0.998
